# Entries with a potency or affinity are not part of this list.
# Tests used:
# Staphylococcus aureus = conditions: Concentration 32 ug.mL-1;; ASSAY_TEST Inhibition of Bacterial Growth; detection method Absorption (OD600); MEDIA CAMHB; plate type 384well; NBS; CORNING #3640; time 18 hr
# Escherichia coli = conditions: Concentration 32 ug.mL-1;; ASSAY_TEST Inhibition of Bacterial Growth; detection method Absorption (OD600); MEDIA CAMHB; plate type 384well; NBS; CORNING #3640; time 18 hr
SMILES,Inhibition (Staphylococcus aureus) [%],Inhibition (Escherichia coli) [%]
O=C(Cn1nc2c(SC3CCCCC3)nccn2c1=O)Nc1ccccc1Br,-0.6,-5.42
COc1ccccc1NC(=O)CSc1nnc2c(=O)n(-c3ccc(C)c(C)c3)ccn12,0.64,-7.52
Cc1ccc(NC(=O)Cn2nc3c(SCc4ccc(Cl)cc4)nccn3c2=O)c(C)c1,10.91,-3.69
Cc1cccc(C)c1NC(=O)CSc1nnc2ccc(C(=O)Nc3cccc(F)c3)cn12,12.1,2.91
Cc1cc(C)cc(Nc2nc(C)cc3nn(CC(=O)N(C)c4cccc(C)c4)c(=O)n23)c1,5.67,-3.82
Cc1nnc2ccc(S(=O)(=O)N(Cc3cccc(F)c3)c3ccc(Cl)cc3)cn12,9.42,-6.55
CC(C)c1nnc2c(=O)n(CC(=O)Nc3ccc(Cl)c(Cl)c3)c3ccccc3n12,8.95,5.48
O=c1n(Cc2cccc(C(F)(F)F)c2)nc2c(S(=O)(=O)N3CCCC3)cccn12,9.3,-1.06
O=C(CSc1nnc2c(=O)n(-c3ccccc3)ccn12)Nc1ccc(F)cc1F,-3.92,-2.13
O=c1n(Cc2nc(-c3ccc(OC(F)(F)F)cc3)no2)nc2ccc(-c3ccccc3)nn12,-0.65,-5.47
N#Cc1cccc(NC(=O)CSc2nnc3c4cc(-c5ccccc5)nn4ccn23)c1,2.79,-3.47
Cc1ccc(NC(=O)Cn2nc3ccc(SC(C)(C)C)nn3c2=O)c(Cl)c1,-0.06,-7.75

# — ChEMBL document CHEMBL4513146, “CO-ADD screening of Karazin Kharkiv National University (Ukraine) compounds”
